These results are taken from PubChem BioAssay (EPA / NIEHS).

The source made the active and inactive calls. The calls were made as follows: active = hit-call score of the fitted dose curve at least 0.9, where 1 is the maximum; inactive = score below 0.9.

The experiment can be described thus: CCTE_Shafer_MEA_dev_mutual_information_norm: CCTE's Neural Network Formation Assay for Mutual Information Normalization, Shafer Lab (AID 2284091).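 As to AC50: potency is for a decrease in mutual information relative to DMSO.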 The protocol:
CCTE_Shafer_MEA_dev assay is conducted using Axion Biosystems 48 well microelectrode array (MEA) plates and Maestro recording system. Each well of the MEA plate contains a grid of 16 microelectrodes embedded in the culture surface. Electrically active cells, such as neurons, can be cultured over the electrodes, and electrical activity in these cells can be recorded extracellularly. The spontaneous firing of neurons is captured from each electrode on a microsecond timescale providing both temporally and spatially precise data. […] The CCTE_Shafer_MEA_dev assay uses primary cultures of rat cortical neurons. Recordings are made on days post-plating 5, 7, 9 and 12. As these cultures mature over time, neural networks develop functional activity and form cohesive networks in which electrical activity can be highly coordinated. CCTE_Shafer_MEA_dev_mutual_information_norm is 1 of 19 assay components of the CCTE_Shafer_MEA_dev assay. It is a measure of shared information between electrodes during a recording in a microelectrode array (MEA) using Axion Biosystems Maestro 768 channel amplifier with the AxIS adaptive spike detector. To collapse across multiple recordings made on days post-plating 5, 7, 9 and 12, the trapezoidal area-under-the-curve of the component is calculated.Data from the assay component CCTE_Shafer_MEA_dev_mutual_information_norm was analyzed into 1 assay endpoint. This assay endpoint, CCTE_Shafer_MEA_dev_mutual_information_norm, was analyzed in the negative analysis fitting direction relative to DMSO as the negative control and baseline of activity. Using a type of functional reporter, gain or loss-of-signal activity can be used to understand electrical activity.
On the day prior to culture, each well was coated thoroughly with 150 uL of 0.05% polyethyleneimine (PEI, Sigma Cat P3143) in 50 mM HEPES (Sigma Cat H7523) at a pH of 8. The plate was incubated at 37C for one hour. PEI was rinsed out with 500 uL of sterile water three times. Plates were stored at 4C until the day of culture. This culture was plated at a seeding density of 1.5 x 10^5 cells/well on a 48-well MEA plate, prepared as described above. Cells were administered via a 25 uL media/laminin ([…]; Sigma Cat L2020-1MG) drop directly onto the microelectrode array, as adding the cells with the laminin results in better attachment than pre-coating with laminin. After 2 hours, an additional 475 uL of cortical media was added and the cells returned to the incubator. Exposure starts at day 0 of plating and is continued over twelve days of network development until the experiment is terminated. Cells are fed with fresh medium on DIV 5 and 9, following the recordings on those days. The entire volume of media in the well is exchanged and any vehicle or compound treatment is renewed. Complete details are found in OP-NHEERL/ISTD/SBB/TJS/2015-03-r0 (available on request, email shafer.tim@epa.gov). Measurement of the electrical activity is non-invasive, and recordings can be made from the same plate over multiple different days of the culture. In cortical neurons, this allows for the measurement of extracellular action potentials over the period during which networks form in the MEA plate.
With `OC(Cc1ccccc1Cl)(Cn1[nH]cnc1=S)C1(Cl)CC1` (stereo not given), the half-maximal activity concentration (AC50) (as a rule, the concentration at which the activity in the assay is half-maximal) was 6.39 µM (active).

`CC(C)[C@@H](Nc1ccc(C(F)(F)F)cc1Cl)C(=O)OC(C#N)c1cccc(Oc2ccccc2)c1` (stereo not given in full): the AC50 is 9.36 µM (active).

`FC(F)OCC(F)(F)C(F)(F)F`: the call was inactive.

For `Cc1ccccc1OP(=O)(Oc1ccccc1C)Oc1ccccc1C`, the AC50 was 11.5 µM (active).

For `C=CCOC(F)(C(F)(F)F)C(F)(F)F`, the outcome was inactive.

Consider `CC(=O)C(F)(F)C(F)(F)F`, for which the call was inactive.

As to `CS(=O)(=O)c1ccc(C(=O)C2C(=O)CCCC2=O)c(Cl)c1COCC(F)(F)F`, the outcome was inactive.

`Cc1cc(C(F)(C(F)(F)F)C(F)(F)F)ccc1NC(=O)c1cccc(I)c1C(=O)NC(C)(C)CS(C)(=O)=O`: the molecule was called inactive.

As to `O=S(=O)(F)C(F)(F)C(F)(F)C(F)(F)C(F)(F)F`, the molecule was called inactive.

Take `CC(F)(F)CC(F)(F)F`: the result was inactive.

In the case of `C=CC(F)(C(F)(F)F)C(F)(F)C(F)(F)F` (stereo not given), the outcome was inactive.

On to `CCOCn1c(-c2ccc(Cl)cc2)c(C#N)c(Br)c1C(F)(F)F`, for which the AC50 is 1.72 µM (active).

Consider `NC(=O)c1ccc(N)nc1`, for which the AC50 was 7.61 µM (active).

Take `CC1(C)[C@H](C(=O)O[C@H](C#N)c2cccc(Oc3ccccc3)c2)[C@@H]1/C=C(\Cl)C(F)(F)F`: the AC50 is 1.4 µM (active).

With `CNC(=O)CSP(=O)(OC)OC`, the molecule was called inactive.
